From PubChem
Most compounds without a hit are left out; they make up all but 21% or so of the library.
DRD3 agonist = qHTS of D3 Dopamine Receptor Agonist: qHTS; max activation, %; D(3) dopamine receptor (Homo sapiens), P35462; D3R DiscoveRx beta-arrestin cells, luminescence, 90 min; hit rate 0.58% among 410,000; in the data active means max activation above about 30%; further: 0% is about no effect
Target sequence (P35462 whole entry, looked up): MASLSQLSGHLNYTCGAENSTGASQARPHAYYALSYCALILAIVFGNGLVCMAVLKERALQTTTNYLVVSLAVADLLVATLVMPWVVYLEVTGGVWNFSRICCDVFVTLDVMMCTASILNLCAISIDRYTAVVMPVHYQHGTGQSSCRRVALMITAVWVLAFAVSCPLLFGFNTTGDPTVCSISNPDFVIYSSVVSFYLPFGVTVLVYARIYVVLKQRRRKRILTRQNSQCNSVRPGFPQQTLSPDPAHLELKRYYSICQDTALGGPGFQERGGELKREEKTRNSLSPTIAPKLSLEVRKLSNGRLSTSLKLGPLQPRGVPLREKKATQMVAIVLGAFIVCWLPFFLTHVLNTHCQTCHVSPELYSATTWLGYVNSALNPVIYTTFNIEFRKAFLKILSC
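Agonist-mode cell screen: cells plated at 1500/well and incubated overnight at 37 °C, then exposed to library compounds for 90 min at 37 °C. Detection reagent was added for 30–60 min at room temperature, and luminescence was read.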
TDP1 cell CPT = qHTS for Inhibitors of human tyrosyl-DNA phosphodiesterase 1 (TDP1): qHTS in cells in presence of CPT; chicken DT40 Tdp1-/-;hTDP1 cells + 20 nM CPT, ATP luminescence, 48 h; Potency, µM (top dose mostly 46.2 µM), for inactives: at the top dose activity change, negative = growth inhibition, hits mostly inhibitors; hit rate 12% among 420,000; further: potency means the concentration at half of the fitted maximal effect; on the % scale 0 is the no-effect control and ±100 the full control effect; nearly all actives have a fitted effect of over 55% in size
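Cell growth measured by CellTiter-Glo luminescence after a minimum 48 h, 37 C compound exposure with 20 nM CPT in Tdp1-knockout DT40 cells stably expressing hTDP1, seeded 400/well; qHTS titration format.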
IL-1B inflam inh = qHTS for Inhibitors of Inflammasome Signaling: IL-1-beta AlphaLISA Primary Screen | THP-1 LPS/ATP IL-1B secretion, AlphaLISA, 16 h; hits give low values | activity change, % at 57.5 µM | hit rate 4.7% among 360,000; in the data active means activity change below about -50%; inconclusive means mostly about -30% to -49%; further: on the % scale 0 is the no-effect control and ±100 the full control effect
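Secreted IL-1B measured by AlphaLISA bead assay after 16 h compound exposure of THP-1 cells; compounds (final up to 57.5 uM) added 1 h before LPS (250 ng/mL) and ATP (1.25 mM) stimulation; lower signal means less secretion.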
DT40 TDP1 no CPT = qHTS for Inhibitors of human tyrosyl-DNA phosphodiesterase 1 (TDP1): qHTS in cells in absence of CPT; Potency, µM (highest dose often 46.2 µM), inactives show at the top dose activity change, negative = growth inhibition, usual class: inhibitors; hit rate 15% among 420,000; DT40 Tdp1-/- hTDP1 cells, no CPT, ATP luminescence, 48 h; further: potency means the concentration at half of the fitted maximal effect; on the % scale 0 is the no-effect control and ±100 the full control effect; nearly all actives have a fitted effect of over 55% in size
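No-CPT arm: Tdp1-/-;hTDP1 DT40 cells (400/well) plus compounds, incubated ≥48 hr at 37 °C. Readout CellTiter-Glo luminescence.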
ClpP mod = qHTS Assay for Activators of ClpP | ATP-dependent Clp protease proteolytic subunit (Bacillus subtilis (strain 168)), P80244 | hit rate 1.9% among 340,000 | Potency, µM (top dose mostly 57.5 µM), for inactives: at the highest dose activity change, negative = active | purified B. subtilis ClpP, FRET peptide cleavage, 20 min; active means well fitted falling curve with a large enough effect; inconclusive means small, poorly fitted or top-dose-only effect; inactive means no such curve, though single readings can be large or run the other way; further: potency means the concentration at half of the fitted maximal effect; the source files actives as falling curves though it sought activators and does not explain the sign; nearly all actives have a fitted effect of over 65% in size
Target sequence (P80244 whole entry, looked up): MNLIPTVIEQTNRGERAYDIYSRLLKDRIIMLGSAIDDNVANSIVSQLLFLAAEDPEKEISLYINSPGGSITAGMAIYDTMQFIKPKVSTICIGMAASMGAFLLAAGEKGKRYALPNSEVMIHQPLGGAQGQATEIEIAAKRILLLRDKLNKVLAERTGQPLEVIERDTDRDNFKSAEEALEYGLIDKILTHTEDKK
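ClpP 10 microg/mL final, pH 8 Tris/KCl buffer with BSA, glycerol, Tween-20; compound pinned in; FRET-FV substrate; RT 20 min; Ex320/Em430; ΔFRET vs ADEP 5.8 microM, DMSO, no enzyme.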
DRD3 antagonist = qHTS of D3 Dopamine Receptor Antagonist: qHTS | AID 652054, 2013 | D3R cells, DiscoveRx beta-arrestin luminescence, antagonist mode; hits give low values | D(3) dopamine receptor (Homo sapiens), P35462 | hit rate 2.5% among 360,000 | max response, negative = inhibition, %; in the data active means max response below about -50%; inconclusive means no clear call, values can overlap the other calls; further: on the % scale 0 is the no-effect control and ±100 the full control effect
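Cells expressing the human receptor were seeded at 1500 cells/well, incubated overnight at 37 degrees C in 5% CO2, then exposed to library compounds with dopamine controls for 90 minutes at 37 degrees C before luminescent detection.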
The depositor's hits bear a star; ? = inconclusive; / = no result shown; [ ] = remark or other dose. Unless noted, the call rests on the fitted dose curve; in most records, active means well fitted inhibition curve with a large enough effect; inconclusive means small, poorly fitted or top-dose-only effect; inactive means flat fitted curve, though single readings scatter.

SMILES	DRD3 agonist	TDP1 cell CPT	IL-1B inflam inh	DT40 TDP1 no CPT	ClpP mod	DRD3 antagonist
Cc1sc(NC(=O)Cc2ccc3c(c2)OCO3)nc1-c1ccc2c(c1)CCN2C(=O)c1cccc(F)c1	5	12µM*	5	9.2µM*	-5%	31
O=C(C1CCN(C2CCN(C/C=C/c3ccccc3)CC2)CC1)N1CCOCC1	-4	?	-29	?	/	-1
COc1ccc(-c2nc3cc(C)ccc3cc2CN(C(=O)c2ccco2)C2CC2)cc1OC	/	-6%[9.04 µM]	/	?	/	/
N/C(=N\OC(=O)c1cccc(Cn2cc(C(F)(F)F)ccc2=O)c1)c1ccc(Cl)cc1	16	?	?	21µM*	/	-20
CCCOc1ccc(-c2nonc2NC(=O)c2oc3ccc(Cl)cc3c2C)cc1OCCC	-7	?	/	7.3µM*	1%	/
Cc1cc(=O)[nH]c(SCC(=O)N2CCN(c3ccccc3)CC2)n1	-2	-13%	/	-16%	0%	/
CCOC(=O)/C(C#N)=C\c1cn(C)c2ccccc12	3	25%	2	-11%	/	-2
CCc1ccc(OCC(=O)N(Cc2ccc(Cl)cc2)C2CCS(=O)(=O)C2)cc1 (centres undefined)	-17	?	/	?	-1%	/
COc1ccccc1N1CCN(C(=O)c2cnn(-c3ccc(F)cc3F)c2C2CCNCC2)CC1	-14	-28%	/	18µM*	-2%	/
Cc1noc(/C=C/c2ccccn2)c1[N+](=O)[O-]	13	?	-51*	21µM*	/	-14
CCn1c(SCc2cccc(OC)c2)nc2ccccc2c1=O	4	10µM*	25	21µM*	/	3
O=C(Nc1ccccc1O)c1ccc(Cl)cc1	0	16µM*	114	23µM*	-1%	11
CCCCc1nnc(SCC(=O)NC2CCCCC2)n1C	-23	-2%	-15	4%	-1%	-5
Cc1cc(N2CCC(C)CC2)c(F)cc1[N+](=O)[O-]	-3	-18%	7	-9%	-1%	-21
O=C(Nc1ccccc1)C12CC3CC(C1)CC(n1cnc([N+](=O)[O-])n1)(C3)C2	-9	-6%	22	-2%	-1%	15
CC(=O)OC1C(=O)N(Cc2ccccc2)C1c1ccc(C)cc1 (centres undefined)	-2	?	7	?	/	11
CN(CCCC1CCCC1)C(=O)CC1C(=O)NCCN1Cc1cccc(F)c1F (centres undefined)	3	?	-23	?	-6%	14
CCc1ccccc1N=Cc1c(C)c(C#N)c2[nH]c3ccccc3n2c1=O	-4	-8%	0	0%	-2%	-14
CCC1=C(c2ccc(C)cc2)S(=O)(=O)N=C1N1CCC(C(=O)Nc2ccccc2C(=O)OC)CC1	18	?	/	18µM*	0%	/
CC(=O)c1ccc(-c2ccc(C(=O)NCC3CCCO3)o2)cc1 (centres undefined)	1	2%	6	-28%	-1%	-18
COc1ccc(COC(=O)C2CCN(S(=O)(=O)c3ccc(C)cc3)CC2)cc1	6	-1%	16	1%	-1%	2
Cc1cccc(C)c1-n1nnnc1C(c1ccnc2ccccc12)N1CCCC1 (centres undefined)	-10	?	1	?	-4%	-56*
CCN(CC)c1ccc(CN(C(=O)Cc2coc3ccc(C)cc23)C2CCS(=O)(=O)C2)cc1 (centres undefined)	4	?	/	23µM*	1%	/
CCCn1c(=O)c2sccc2n2c(CCCC(=O)NCCOC)nnc12	-4	-2%	/	0%	?	/
Cc1ccc(C(C)(C)C)c(OCC(=O)NCCc2nc3ccccc3[nH]2)c1	4	13µM*	/	7.3µM*	0%	/
SMILES	DRD3 agonist	TDP1 cell CPT	IL-1B inflam inh	DT40 TDP1 no CPT	ClpP mod	DRD3 antagonist
O=C(O)CSc1nc2ccccc2n1-c1ccccc1	3	11%	-81*	19%	/	2
NC(=O)N1CCN(CCCN2c3ccccc3Sc3cc(Cl)ccc32)CC1	-7	?	-28	?	3%	-69*
O=C(Nc1nc(-c2cccnc2)cs1)c1ccccc1Cl	-3	-9%	6	-10%	/	2
O=C(NCc1nnc2n1CCN(C(=O)c1cccc(Cl)c1)CC2)C1CC1	/	11%[9.04 µM]	/	-7%	/	/
COc1ccc(OC)c(Nc2nc(N(C)c3ccccc3)nc(N)c2[N+](=O)[O-])c1	-6	?	24	?	-1%	-5
CCOC(=O)c1cnn(-c2nc(-c3ccc(C)cc3)cs2)c1C(F)(F)F	3	?	18	?	32µM*	36
CCCCCC/C=N/Nc1nnc(Cc2ccc(OC)c(OC)c2)c(=O)[nH]1	-5	?	-3	?	/	?
OC(CNC1CCCC1)COc1ccc(Cl)cc1 (centres undefined)	-21	?	?	?	/	-22
Cc1ccc(-n2nc3c(c2NC(=O)/C=C\c2ccc4c(c2)OCO4)CSC3)cc1	-2	?	-23	18µM*	-22%	0
CCOC(=O)c1ccccc1NC(=O)Cn1c(=O)n(-c2ccc(CC)cc2)c(=O)c2c(C)c(C(=O)N(C)C)sc21	-6	8.2µM*	/	12µM*	-5%	/
COc1ccccc1CCNC(=O)CCn1c(=O)c2cccn2c2ccc(F)cc21	-5	23µM*	-9	12µM*	2%	-18
Cn1cccc1Cc1nnc(SCC(=O)Nc2cccc(F)c2)n1CCc1ccccc1	-10	23µM*	-21	?	14%	0
CN(c1ccccc1)S(=O)(=O)c1cc(C(=O)OCC(N)=O)ccc1Cl	2	-4%	14	?	-1%	-1
COc1cc(NC(=O)CSc2nc(-c3cccs3)cc(C(F)(F)F)n2)cc(OC)c1OC	6	21µM*	/	?	0%	/
O=C(Nc1c(C(=O)Nc2cccc(F)c2)oc2ccccc12)c1ccc2c(c1)OCO2	-14	?	10	-25%	25µM*	13
CCN(C(=O)CSc1nc2ccccc2nc1Cc1ccc(F)cc1)c1cccc(C)c1	2	?	/	?	2%	/
COc1cc(CN2CC(=O)N(c3ccc(C)cc3)C2=S)cc(OC)c1OC	-2	?	2	26µM*	2%	106
